# HTT cytoprotect = protects HTT-Q103 PC12 cells, measured by ATP; PC12 HTT-Q103 induced, cytoprotection, ATP luminescence, 40 h; Potency, µM (doses to about 56.4 µM), without a hit: cytoprotection (ATP increase), usual class: activators; actives 0.14% (n = 230,000); AID 1471; further: potency means the concentration at half of the fitted maximal effect; % of control where 0% means no effect; nearly all actives have a fitted effect of over 45% in size
#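 PC12 cells with ecdysone-inducible HTT exon 1 Q103-GFP, induced with 100 nM tebufenozide and co-treated with library compounds in a dose series (1536-well, 1500 cells/well). Cytoprotection read as ATP content by ATPlite luminescence.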
# HttQ103 aggreg = reduces HttQ103-GFP aggregates in PC12 cells; AID 1688; actives 1.1% (n = 220,000); Potency, µM (series often up to 46.1 µM), for inactives: at the highest dose activity change, negative = inhibition, usual class: inhibitors; PC12 HttQ103-GFP aggregates, Acumen cytometry, 40 h; further: potency means the concentration at half of the fitted maximal effect; on the % scale 0 is the no-effect control and ±100 the full control effect; nearly all actives have a fitted effect of over 60% in size
#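 Compounds (qHTS titration) were added to PC12 cells expressing an ecdysone-driven HTT exon 1 Q103–GFP fusion after induction with 100 nM tebufenozide. Aggregate formation was measured as GFP objects in cell lysates.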
# PNC inhibitor = inhibitors of perinucleolar compartment assembly; AID 2417; activity change (PNC), negative = inhibition, % at 10 µM; actives 3.1% (n = 140,000); PC3M PTB-GFP, PNC prevalence imaging, 16 h; active compounds read low;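 active means readout at or below -70, meaning at least 70% loss of cells showing the perinucleolar compartment, a nuclear body marking cancer cells; inconclusive means readout between -30 and a set limit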;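 further: plate controls were DMSO wells for no effect and camptothecin positive control wells for full effect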
#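 PC3M cells stably expressing PTB-GFP, 750–1000 cells/well, treated 16 h at 37 °C with compound (23 nl of library stock), in duplicate. After paraformaldehyde fixation and Hoechst stain, imaged at 20x; PNC prevalence scored by image analysis.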
# * hit, by the source's call; ? = inconclusive; nt = no result shown; [ ] = another dose, or the depositor's remark. Only a selection was taken, and hits are over-represented in it overall. Unless noted, the call rests on the fitted dose curve; in most records, active means well fitted curve in the direction sought with a large enough effect; inconclusive means small, poorly fitted or top-dose-only effect, or another doubt; inactive means no such curve, though single readings can be large; an effect the other way counts as inactive or inconclusive.
SMILES,HTT cytoprotect,HttQ103 aggreg,PNC inhibitor
CC(NC(=O)CCl)c1ccc(Cl)c(Cl)c1 (configuration not stated),-25%,22µM*,-24
CCN(CC)C(=O)CSc1nc2cccnc2n1-c1ccccc1OC,-12%[10 µM],7%,-1
CCn1c(Cl)c(C=O)s/c1=N\S(=O)(=O)c1ccccc1,-97%[10 µM],1.4µM*,nt
CCC(C(=O)Nc1ccccc1OC)n1c(C(=O)OC)cc2ccsc21 (configuration not stated),-15%,0%,20
COc1ccccc1C(=O)Nc1nsc(-c2ccccc2)n1,-11%[10 µM],23%[9.22 µM],nt
COc1ccc(C2NC(C(=O)O)Cc3c2[nH]c2ccccc32)cc1OC (configuration not stated),-14%,9%,-98*
CC(=O)OC[C@H]1O[C@@H](O/N=C\[C@@H](C)[C@H](OCc2ccccc2)C(C)C)[C@H](OC(C)=O)[C@@H](OC(C)=O)[C@H]1OC(C)=O,5%[10 µM],nt,nt
CCOc1ccc(C2N(c3cc(Cl)ccc3OC)C(=O)C3CCCN32)cc1OC (configuration not stated),-9%,-10%,19
CCCOc1ccc(N2C(=O)CC(NCc3ccc(S(N)(=O)=O)cc3)C2=O)cc1 (configuration not stated),9%[10 µM],4%[9.22 µM],nt
COc1ccc(C2=NN3C(C2)c2ccccc2OC3c2cccs2)cc1 (configuration not stated),17%[10 µM],31%[9.22 µM],nt
C/C(=N\NC(=O)c1cccc(S(=O)(=O)Nc2ccccc2Cl)c1)c1ccco1,11%[10 µM],-8%,10
Cc1ccc(-c2cc(C(=O)OCC(=O)Nc3cc(C)on3)c3ccccc3n2)c(C)c1,-23%[10 µM],?,-82*
O=C(Cn1cccc1C(=O)c1ccccc1)NCCC1=CCCCC1,-23%,12%,nt
CN(C)CCCNCC(=O)Nc1ccccc1N1CCOCC1,-6%,1%,37
CCCCCc1cc(O)c2c(C)cc(=O)oc2c1,-9%[10 µM],25µM*,3
CCOC(=O)c1nnn(-c2nonc2NC(C)=O)c1C,15%[10 µM],-5%,?
COc1ccc(N2C(=O)CC(Sc3nc4ccccc4s3)C2=O)cc1 (configuration not stated),-137%,32µM*,nt
CCOC(=O)CCN1C(=O)[C@H]2[C@H]3[C@H](O)[C@H](O)C/C(=N/OC[C@@H](O)COCc4ccco4)[C@@H]3CC[C@@H]2C1=O,-3%[10 µM],nt,nt
O=C(CSc1nc(O)cc(=O)[nH]1)N1CCCc2ccccc21,0%,-22%,-30
O=C(CNC(=O)c1ccc(S(=O)(=O)N2CCCC2)cc1)N/N=C/c1c(Cl)cccc1Cl,-14%[10 µM],11µM*,-13
CC(=O)Nc1ccc(Cl)cc1C1COC(=O)C1=N (configuration not stated),nt,4%,17
Cc1ccccc1Nc1nc2ccccc2s1,-10%[10 µM],-14%,14
O=C(c1ccccc1)C1O[C@H]1c1ccccc1 (some centres not stated),-51%,nt,nt
CC(C)(C)NC(=O)CSc1nncn1NCc1c(Cl)cccc1Cl,4%[10 µM],-1%,-100*
Cc1nnc(NNS(=O)(=O)c2ccc(Cl)cc2)[nH]c1=O,33%[10 µM],13%[9.22 µM],nt
SMILES,HTT cytoprotect,HttQ103 aggreg,PNC inhibitor
Clc1ccc(CSc2nnc(-c3ccncc3)o2)cc1,-1%,10µM*,49
CN(C(=O)CS(=O)(=O)Cc1ccccc1Cl)c1ccccc1,26%[10 µM],11%,nt
CCOc1cccc(/C=N/Nc2ccc(S(=O)(=O)N(CC)CC)cn2)c1O,-66%[10 µM],1.4µM*,63
Cc1ccccc1-n1c(C)nnc1SCC(=O)NNC(=O)c1ccccc1,39%[10 µM],8%,?
CC[C@](C)(CN(C)C)OC(=O)c1ccccc1,-5%[40.3 µM],1%[20.6 µM],nt
CCOC(=O)/C(=C\c1cccnc1)C(=O)c1cc(C(C)=O)c(Nc2ccccc2)s1,-35%,?,-111*
Cc1ccccc1NC(=O)C1CCN(c2cnccn2)CC1,17%[10 µM],-29%,14
CC1(C)Cc2c(sc3ncn(N)c(=N)c23)CO1,22%,-21%,34
CC1=C(C(=O)OCc2ccc3c(c2)OCO3)C(c2ccccc2OCc2ccccc2)NC(=O)N1 (configuration not stated),-47%,?,19
CCOC(=O)c1sc(N(Cc2ccccc2)C(=O)COC(=O)c2cnccn2)nc1C,-48%,-6%,nt
CC(C)=C1C2C=CC1C(C(=O)Nc1cc(C)ccc1C)C2C(=O)O (configuration not stated),-14%,-10%,36
CCCCn1c(SCC(=O)N2CCOCC2)nnc1-c1ccoc1C,-9%[10 µM],-3%,-100*
Cc1ccc2nc(-c3ccccc3O)c(Nc3ccc4c(c3)OCCO4)n2c1,nt,5%,-113*
COCCOC(=O)c1c(C)oc2ccc(OC(=O)c3ccc4c(c3)OCO4)cc12,10%[10 µM],-9%,-13
CCOc1cc(-c2nc(C)c(C(C)=O)n2O)ccc1OCC(=O)Nc1ccc(F)cc1,-67%,13%,nt
CC(C)(C)NC(=S)NNC(=O)[C@H]1C[C@@H]1c1ccccc1,27%[10 µM],11%[9.22 µM],nt
COc1ccccc1/C=N/NC(=O)C(C)Cn1cnc2ccccc21 (configuration not stated),9%[1.9 µM],2%,40
COc1ccc(C2CC(=O)C3=C(C2)Nc2ncnn2C3c2ccccc2)cc1 (configuration not stated),-3%,5%,-107*
COc1ccc(CN(C)CC(=O)Nc2ccccc2-c2ccccc2)c(OC)c1,10%[10 µM],20µM*,nt
N#CC(c1ccc(F)cc1)c1ccc(C(=O)c2ccccc2)cc1 (configuration not stated),22%,-8%[9.22 µM],?
COc1ccc(NC(=O)c2sc(SCc3ccccc3)nc2N)cc1,2%[10 µM],25µM*,?
O=C(O)C1C2C=CC(C2)C1C(=O)OCc1ccccc1 (configuration not stated),16%,20%,55
COCCN(C(=O)CNC(=O)c1ccco1)C(C(=O)NC1CCCC1)c1cccs1 (configuration not stated),3%[10 µM],24%,-100*
COc1cc(OC)cc(C(=O)NNC(=O)c2ccccn2)c1,-1%[10 µM],11µM*,?
CCn1cc(C2=NOC(C(=O)Nc3c(C)nn(Cc4ccc(F)cc4)c3C)C2)c(C)n1 (configuration not stated),-3%,-28%,-21
SMILES,HTT cytoprotect,HttQ103 aggreg,PNC inhibitor
Nc1nonc1NC(=O)CSc1ncccc1C(=O)O,-17%[0.074 µM],-28%,-84*
Cc1ccc(S(=O)(=O)NCCC(=O)O)cc1,3%,-10%,9
C=C1C(=O)O[C@@H]2[C@@H]1CC/C(C)=C\CC[C@@]1(C)O[C@H]21,?,14µM*,nt
CCC(C)/C(C)=N/Nc1ccc(S(N)(=O)=O)cc1[N+](=O)[O-] (configuration not stated),-17%,-6%,nt
CCCC(C)NC(=O)c1ccc2[nH]c3c(c2c1)CC(C)CC3 (configuration not stated),-7%,5%,23
O=C(c1ccccc1)c1nnc(-c2ccncc2)o1,10%[10 µM],8%,4
CCN(C=NC1=NN(c2cccc(C(F)(F)F)c2)CC1)CC,23%[10 µM],-8%,22
Cc1cccc(NC(=S)NNC(=O)c2csc3c2CCCC3)c1,-17%,?,26
Cc1cc(C)n(-c2ccc(C(=O)OCC(=O)NCc3ccc(Cl)cc3)cc2)n1,16%[10 µM],3%,?
